These results are taken from PubChem BioAssay.

This test deals with Torsin-1A-interacting protein 1 (Homo sapiens) (UniProt Q5JTV8). The test is described as follows: compound microarray binding of lysate hLAP1 – cell lysate, small-molecule microarray, COS7 lysate, 635/667 nm fluorescence, primary screen (AID 1116). The note with it: 635 nm fluorescence, higher = more signal.
Torsin-1A-interacting protein 1 (Homo sapiens), sequence (Q5JTV8 whole entry, looked up): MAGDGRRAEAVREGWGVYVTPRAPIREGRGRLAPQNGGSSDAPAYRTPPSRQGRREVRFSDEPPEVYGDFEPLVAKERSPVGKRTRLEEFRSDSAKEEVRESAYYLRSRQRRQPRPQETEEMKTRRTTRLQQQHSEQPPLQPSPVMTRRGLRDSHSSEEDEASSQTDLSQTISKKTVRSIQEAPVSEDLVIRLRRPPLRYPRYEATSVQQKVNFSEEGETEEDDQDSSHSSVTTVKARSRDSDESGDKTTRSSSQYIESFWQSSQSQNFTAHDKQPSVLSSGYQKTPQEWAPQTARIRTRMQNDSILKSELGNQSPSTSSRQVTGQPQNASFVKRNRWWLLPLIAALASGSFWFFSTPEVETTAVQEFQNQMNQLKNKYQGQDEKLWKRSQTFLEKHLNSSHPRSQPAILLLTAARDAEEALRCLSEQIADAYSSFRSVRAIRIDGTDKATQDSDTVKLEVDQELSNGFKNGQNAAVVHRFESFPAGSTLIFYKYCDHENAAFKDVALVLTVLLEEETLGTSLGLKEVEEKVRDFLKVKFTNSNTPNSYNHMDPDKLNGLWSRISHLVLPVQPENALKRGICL
In the case of `CCOC(=O)[C@H](Cc1ccccc1)NC(=O)CCC1CC(OC(=O)NCc2cccc3ccccc23)CC2(CCCC(COC(=O)NCc3ccc4c(c3)OCO4)O2)O1` (stereo partly drawn), the composite z-score worked out at 0.629. `COc1cccc([C@H]2Oc3ccc(OC)cc3C(=NO[C@@H](C)c3cc(-c4c(C)cc(C)cc4C)no3)[C@@H]2O)c1`: the composite z-score was -0.589. As for `CC(=O)OC[C@H]1O[C@H](C#CCCc2ccccc2)C=C[C@@H]1OC(C)=O`, the figure is 0.128; as for `CC(C)=NO[C@@H](C)c1cn([C@H](CO)Cc2ccccc2)nn1`, 0.541. As for `COC(=O)C(C(=O)OC)C1CCCC(=O)C1` (stereo not drawn), the figure is 0.526. With `COC(=O)CC=C[C@@H](C)[C@@H](C=NOC[C@@H](C)[C@H](OCc1ccccc1)C(C)C)OC` the figure was -0.062; with `COc1ccc(O[C@H]2C=C[C@@H](c3ccccc3)O[C@@H]2COC(=O)NCc2cccc3ccccc23)cc1`, 0.469; with `CC(C)CON=C1C[C@@H](O)[C@@H](O)[C@@H]2[C@@H]3C(=O)N(C(C)(C)C)C(=O)[C@@H]3CC[C@@H]12`, 0.0031.

As to `CON=C(C)CCN1CCCCc2nc(C)c(C)cc21`, the composite z-score is 0.445. Consider `O=C1[C@H]2[C@H]3[C@H](O)[C@H](O)CC(=NO[C@@H]4O[C@H](CO)[C@@H](O)[C@H](O)[C@H]4O)[C@@H]3CC[C@H]2C(=O)N1C[C@@H]1CCCO1`, for which the composite z-score was -0.0974.

For `CCN1C(=O)[C@H]2[C@@H]3C(=CC[C@H]2C1=O)C(=O)[C@H]1O[C@H]1[C@H]3O`, the composite z-score was 0.282.

With `CC=CC1=C(CO)[C@H](O)[C@H]2O[C@H]2[C@@H]1O`, the composite z-score was -0.193. With `CC(=O)OC[C@H]1O[C@H](CC=NOC[C@@H](O)[C@H]2O[C@@H]3OC(C)(C)O[C@@H]3[C@H]2O)C=C[C@@H]1OC(C)=O` the figure was 0.51.
